# Experimental data as given in publication PMC7862700, “An all-to-all approach to the identification of sequence-specific readers for epigenetic DNA modifications on cytosine”.
# Tests used:
# Experiment in all cases: DAPPL (digital affinity profiling via proximity ligation, sequencing); 10 mM Tris-HCl pH 7.5, 50 mM NaCl, 1 mM DTT, 4% glycerol, room temperature, 30 min; GST-TFs on glutathione beads, 16-mer random dsDNA library, 0.1% formaldehyde crosslink after washing; high values mean tight binding
# FLI1 = biological target: T1, FLI1 (Homo sapiens, UniProt Q01543 1-452); settings: protein: recombinant; tags: N-terminal GST; dsDNA, one strand shown
# T1 sequence: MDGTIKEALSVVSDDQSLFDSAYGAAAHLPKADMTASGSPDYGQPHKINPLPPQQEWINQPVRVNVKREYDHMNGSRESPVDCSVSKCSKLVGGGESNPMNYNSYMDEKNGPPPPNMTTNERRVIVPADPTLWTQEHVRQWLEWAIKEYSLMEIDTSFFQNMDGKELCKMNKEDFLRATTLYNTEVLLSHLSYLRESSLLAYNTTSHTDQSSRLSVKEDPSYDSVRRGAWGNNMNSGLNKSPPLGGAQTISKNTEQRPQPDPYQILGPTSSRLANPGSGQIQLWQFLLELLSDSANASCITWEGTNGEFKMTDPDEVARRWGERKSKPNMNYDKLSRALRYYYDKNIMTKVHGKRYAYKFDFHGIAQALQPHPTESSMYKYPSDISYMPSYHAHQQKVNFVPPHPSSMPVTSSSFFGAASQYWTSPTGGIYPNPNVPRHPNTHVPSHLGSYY
# How it was run: (§1)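 Beads coated with glutathione captured GST-fused human transcription factors that had been expressed in yeast, and the factors were then given DNA barcodes and pooled with a tag-only sample. The pools were incubated with 200 nmole of a random double-stranded 16-mer DNA library in Tris/NaCl/DTT/glycerol buffer for 30 min at room temperature, washed, crosslinked with 0.1% formaldehyde and proximity-ligated with BsaI/T4 ligase at 37 °C for 1 h. PCR amplification and Illumina NextSeq500 sequencing came last. Binding signal is each hexamer's read frequency for a factor divided by its frequency for the tag-only sample.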
# ELK1 = biological target: T2, ELK1 (Homo sapiens, UniProt P19419 1-428); settings: protein: recombinant; tags: N-terminal GST; dsDNA, one strand shown
# T2 sequence: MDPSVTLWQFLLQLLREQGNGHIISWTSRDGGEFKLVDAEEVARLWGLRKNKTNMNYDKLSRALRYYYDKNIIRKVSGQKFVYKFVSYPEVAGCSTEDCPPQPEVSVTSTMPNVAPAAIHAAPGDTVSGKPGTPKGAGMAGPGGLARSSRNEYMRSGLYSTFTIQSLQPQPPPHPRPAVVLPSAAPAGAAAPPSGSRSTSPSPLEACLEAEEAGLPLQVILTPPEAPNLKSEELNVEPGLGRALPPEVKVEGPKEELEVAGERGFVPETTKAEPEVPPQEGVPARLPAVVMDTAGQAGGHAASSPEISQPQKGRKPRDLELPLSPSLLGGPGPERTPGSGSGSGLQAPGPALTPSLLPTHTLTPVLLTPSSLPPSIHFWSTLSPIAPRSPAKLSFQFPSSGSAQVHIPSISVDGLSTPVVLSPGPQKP
# How it was run: as §1
# GABPA = biological target: T3, GABPA (Homo sapiens, UniProt Q06546 1-454); settings: protein: recombinant; tags: N-terminal GST; dsDNA, one strand shown
# T3 sequence: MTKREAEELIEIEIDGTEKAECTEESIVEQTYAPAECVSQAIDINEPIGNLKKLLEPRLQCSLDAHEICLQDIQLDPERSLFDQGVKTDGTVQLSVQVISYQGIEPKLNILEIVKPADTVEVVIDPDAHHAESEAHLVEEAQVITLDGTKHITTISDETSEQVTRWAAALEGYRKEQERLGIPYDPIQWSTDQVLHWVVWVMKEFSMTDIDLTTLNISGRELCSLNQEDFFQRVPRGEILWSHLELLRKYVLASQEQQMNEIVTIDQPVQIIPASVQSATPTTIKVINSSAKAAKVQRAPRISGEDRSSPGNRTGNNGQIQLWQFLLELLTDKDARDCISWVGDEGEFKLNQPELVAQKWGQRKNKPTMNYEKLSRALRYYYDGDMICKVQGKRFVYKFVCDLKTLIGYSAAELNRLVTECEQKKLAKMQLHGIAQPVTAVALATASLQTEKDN
# How it was run: as §1
# ERG = biological target: T4, ERG (Homo sapiens, UniProt P11308 1-479); settings: protein: recombinant; tags: N-terminal GST; dsDNA, one strand shown
# T4 sequence: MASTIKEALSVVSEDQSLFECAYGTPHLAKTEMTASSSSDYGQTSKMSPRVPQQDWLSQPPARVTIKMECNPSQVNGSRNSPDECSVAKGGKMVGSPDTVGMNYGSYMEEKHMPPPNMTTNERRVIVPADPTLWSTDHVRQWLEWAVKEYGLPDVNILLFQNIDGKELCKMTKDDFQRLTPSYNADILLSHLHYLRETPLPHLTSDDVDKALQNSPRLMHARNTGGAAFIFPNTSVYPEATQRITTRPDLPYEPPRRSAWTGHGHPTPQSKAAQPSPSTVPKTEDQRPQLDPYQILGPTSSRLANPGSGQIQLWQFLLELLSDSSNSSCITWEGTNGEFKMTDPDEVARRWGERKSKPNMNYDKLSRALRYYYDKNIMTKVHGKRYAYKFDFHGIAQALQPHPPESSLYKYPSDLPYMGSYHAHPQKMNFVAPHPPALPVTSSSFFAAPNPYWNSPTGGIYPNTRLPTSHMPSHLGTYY
# How it was run: as §1
# ELF1 = ELF1 (Homo sapiens, UniProt P32519 1-619); settings: protein: recombinant; tags: N-terminal GST; dsDNA, one strand shown
# Sequence of ELF1 (P32519 whole entry): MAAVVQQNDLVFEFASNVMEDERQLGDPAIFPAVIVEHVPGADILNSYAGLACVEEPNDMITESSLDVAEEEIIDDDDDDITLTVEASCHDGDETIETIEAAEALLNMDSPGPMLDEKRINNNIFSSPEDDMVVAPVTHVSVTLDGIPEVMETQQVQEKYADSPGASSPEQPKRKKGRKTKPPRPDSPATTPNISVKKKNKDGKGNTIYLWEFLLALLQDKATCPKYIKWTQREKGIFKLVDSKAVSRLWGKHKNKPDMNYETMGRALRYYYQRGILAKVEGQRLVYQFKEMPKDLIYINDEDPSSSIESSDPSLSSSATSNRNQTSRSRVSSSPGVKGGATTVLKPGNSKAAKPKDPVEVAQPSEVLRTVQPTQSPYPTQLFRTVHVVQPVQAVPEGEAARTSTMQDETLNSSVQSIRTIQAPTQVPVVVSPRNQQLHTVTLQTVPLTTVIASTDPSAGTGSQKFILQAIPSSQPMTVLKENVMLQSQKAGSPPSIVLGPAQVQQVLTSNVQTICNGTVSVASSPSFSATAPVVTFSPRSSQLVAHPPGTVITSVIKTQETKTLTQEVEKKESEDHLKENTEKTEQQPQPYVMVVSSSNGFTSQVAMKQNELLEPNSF
# How it was run: as §1
# EHF = biological target: T5, EHF (Homo sapiens, UniProt Q9NZC4 1-300); settings: protein: recombinant; tags: N-terminal GST; dsDNA, one strand shown
# T5 sequence: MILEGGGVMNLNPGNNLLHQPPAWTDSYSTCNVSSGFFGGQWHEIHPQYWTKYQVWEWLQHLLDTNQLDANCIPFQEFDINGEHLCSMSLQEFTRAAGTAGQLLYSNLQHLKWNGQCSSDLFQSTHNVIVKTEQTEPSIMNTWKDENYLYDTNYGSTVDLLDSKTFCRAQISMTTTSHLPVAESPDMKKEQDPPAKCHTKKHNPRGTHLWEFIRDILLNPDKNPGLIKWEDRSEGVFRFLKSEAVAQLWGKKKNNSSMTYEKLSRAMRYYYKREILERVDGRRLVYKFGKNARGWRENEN
# How it was run: as §1
# SPI1 = SPI1 (Homo sapiens, UniProt P17947 1-270); settings: protein: recombinant; tags: N-terminal GST; dsDNA, one strand shown
# How it was run: as §1
# SPIB = SPIB (Homo sapiens, UniProt Q01892 1-262); settings: protein: recombinant; tags: N-terminal GST; dsDNA, one strand shown
# Sequence of SPIB (Q01892 whole entry): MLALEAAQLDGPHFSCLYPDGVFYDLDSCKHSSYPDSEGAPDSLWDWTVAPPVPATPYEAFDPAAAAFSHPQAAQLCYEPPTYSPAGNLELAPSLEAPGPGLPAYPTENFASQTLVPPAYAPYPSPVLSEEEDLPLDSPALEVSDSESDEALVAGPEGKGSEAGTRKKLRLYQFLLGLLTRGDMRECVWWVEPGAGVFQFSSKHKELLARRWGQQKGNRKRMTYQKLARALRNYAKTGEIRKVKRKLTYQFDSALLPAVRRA
# How it was run: as §1
# ELK3 = biological target: T6, ELK3 (Homo sapiens, UniProt P41970 1-407); settings: protein: recombinant; tags: N-terminal GST; dsDNA, one strand shown
# T6 sequence: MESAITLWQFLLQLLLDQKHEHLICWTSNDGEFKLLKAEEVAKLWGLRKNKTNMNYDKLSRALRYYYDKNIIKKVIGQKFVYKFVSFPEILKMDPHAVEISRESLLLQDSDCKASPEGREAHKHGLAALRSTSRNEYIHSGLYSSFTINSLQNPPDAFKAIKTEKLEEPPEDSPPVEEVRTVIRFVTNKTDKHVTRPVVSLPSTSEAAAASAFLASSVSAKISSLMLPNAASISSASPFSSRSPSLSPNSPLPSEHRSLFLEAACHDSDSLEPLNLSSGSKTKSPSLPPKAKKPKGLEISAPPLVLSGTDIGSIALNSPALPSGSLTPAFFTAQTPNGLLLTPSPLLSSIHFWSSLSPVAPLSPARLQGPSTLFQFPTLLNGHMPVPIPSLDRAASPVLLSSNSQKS
# How it was run: as §1
# FEV = biological target: T7, FEV (Homo sapiens, UniProt Q99581 1-238); settings: protein: recombinant; tags: N-terminal GST; dsDNA, one strand shown
# T7 sequence: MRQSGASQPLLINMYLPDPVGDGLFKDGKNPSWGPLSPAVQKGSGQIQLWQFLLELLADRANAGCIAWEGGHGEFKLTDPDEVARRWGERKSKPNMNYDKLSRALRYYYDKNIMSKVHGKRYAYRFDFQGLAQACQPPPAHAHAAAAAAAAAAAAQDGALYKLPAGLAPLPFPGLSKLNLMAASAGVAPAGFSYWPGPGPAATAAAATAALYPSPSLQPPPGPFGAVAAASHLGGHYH
# How it was run: as §1
# ETV5 = ETV5 (Homo sapiens, UniProt P41161 1-510); settings: protein: recombinant; tags: N-terminal GST; dsDNA, one strand shown
# Sequence of ETV5 (P41161 whole entry): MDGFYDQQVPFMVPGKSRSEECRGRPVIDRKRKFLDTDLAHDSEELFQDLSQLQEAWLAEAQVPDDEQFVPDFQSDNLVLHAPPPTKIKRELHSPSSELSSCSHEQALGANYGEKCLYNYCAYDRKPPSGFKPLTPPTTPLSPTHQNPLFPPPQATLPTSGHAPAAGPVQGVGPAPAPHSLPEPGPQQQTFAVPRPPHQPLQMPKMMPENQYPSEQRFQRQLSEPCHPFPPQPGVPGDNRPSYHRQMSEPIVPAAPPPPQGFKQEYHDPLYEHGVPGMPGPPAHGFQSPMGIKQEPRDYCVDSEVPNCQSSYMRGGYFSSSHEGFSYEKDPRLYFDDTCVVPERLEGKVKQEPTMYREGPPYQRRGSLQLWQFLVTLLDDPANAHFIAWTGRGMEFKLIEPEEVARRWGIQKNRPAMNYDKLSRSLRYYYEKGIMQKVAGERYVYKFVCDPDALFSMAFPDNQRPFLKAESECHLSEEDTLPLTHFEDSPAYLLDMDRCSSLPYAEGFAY
# How it was run: as §1
# HSF1 = HSF1 (Homo sapiens, UniProt Q00613 1-529); settings: protein: recombinant; tags: N-terminal GST; chain copies: 3; dsDNA, one strand shown
# Sequence of HSF1 (Q00613 whole entry): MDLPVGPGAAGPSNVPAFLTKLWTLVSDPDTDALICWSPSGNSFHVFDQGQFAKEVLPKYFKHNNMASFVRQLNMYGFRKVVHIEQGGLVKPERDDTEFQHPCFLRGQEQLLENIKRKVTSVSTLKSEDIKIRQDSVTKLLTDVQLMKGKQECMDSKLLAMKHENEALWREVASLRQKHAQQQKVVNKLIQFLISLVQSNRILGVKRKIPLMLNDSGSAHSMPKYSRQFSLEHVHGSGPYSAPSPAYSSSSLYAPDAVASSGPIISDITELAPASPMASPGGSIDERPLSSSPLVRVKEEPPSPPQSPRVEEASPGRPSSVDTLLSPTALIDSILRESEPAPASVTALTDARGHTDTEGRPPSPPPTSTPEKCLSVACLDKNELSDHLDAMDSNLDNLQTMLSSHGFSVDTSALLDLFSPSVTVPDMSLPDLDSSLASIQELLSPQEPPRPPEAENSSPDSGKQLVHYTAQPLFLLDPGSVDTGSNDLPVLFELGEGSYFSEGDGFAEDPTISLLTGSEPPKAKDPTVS
# How it was run: as §1
# SPIC = biological target: T8, SPIC (Homo sapiens, UniProt Q8N5J4 1-248); settings: protein: recombinant; tags: N-terminal GST; dsDNA, one strand shown
# T8 sequence: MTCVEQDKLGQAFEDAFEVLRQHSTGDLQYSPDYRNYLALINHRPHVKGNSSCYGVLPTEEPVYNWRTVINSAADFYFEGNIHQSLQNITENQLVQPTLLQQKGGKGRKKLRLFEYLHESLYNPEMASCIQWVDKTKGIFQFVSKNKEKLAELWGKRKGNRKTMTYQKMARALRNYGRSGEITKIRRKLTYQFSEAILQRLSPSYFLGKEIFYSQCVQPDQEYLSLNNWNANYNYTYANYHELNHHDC
# How it was run: as §1
# ELF4 = ELF4 (Homo sapiens, UniProt Q99607 1-663); settings: protein: recombinant; tags: N-terminal GST; dsDNA, one strand shown
# Sequence of ELF4 (Q99607 whole entry): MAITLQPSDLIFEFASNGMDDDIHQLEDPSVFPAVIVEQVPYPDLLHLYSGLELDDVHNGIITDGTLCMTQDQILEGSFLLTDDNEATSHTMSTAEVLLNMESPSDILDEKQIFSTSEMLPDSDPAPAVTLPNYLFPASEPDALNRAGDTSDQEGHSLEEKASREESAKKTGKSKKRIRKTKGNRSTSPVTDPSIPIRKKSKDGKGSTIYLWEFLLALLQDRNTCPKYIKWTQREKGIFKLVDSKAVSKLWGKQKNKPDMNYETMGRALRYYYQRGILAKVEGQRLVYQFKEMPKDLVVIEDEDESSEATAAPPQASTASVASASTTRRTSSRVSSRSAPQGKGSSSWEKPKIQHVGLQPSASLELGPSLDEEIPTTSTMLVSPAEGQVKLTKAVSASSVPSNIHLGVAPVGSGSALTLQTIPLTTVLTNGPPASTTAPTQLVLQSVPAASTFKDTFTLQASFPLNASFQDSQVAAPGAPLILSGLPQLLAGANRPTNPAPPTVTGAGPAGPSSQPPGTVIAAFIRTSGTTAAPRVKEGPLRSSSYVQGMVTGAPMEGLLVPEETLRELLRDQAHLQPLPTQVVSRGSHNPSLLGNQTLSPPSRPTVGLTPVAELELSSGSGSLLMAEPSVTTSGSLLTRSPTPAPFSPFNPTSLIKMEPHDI
# How it was run: as §1
# ELK4 = biological target: T9, ELK4 (Homo sapiens, UniProt P28324-2 1-405); settings: protein: recombinant; tags: N-terminal GST; dsDNA, one strand shown
# T9 sequence: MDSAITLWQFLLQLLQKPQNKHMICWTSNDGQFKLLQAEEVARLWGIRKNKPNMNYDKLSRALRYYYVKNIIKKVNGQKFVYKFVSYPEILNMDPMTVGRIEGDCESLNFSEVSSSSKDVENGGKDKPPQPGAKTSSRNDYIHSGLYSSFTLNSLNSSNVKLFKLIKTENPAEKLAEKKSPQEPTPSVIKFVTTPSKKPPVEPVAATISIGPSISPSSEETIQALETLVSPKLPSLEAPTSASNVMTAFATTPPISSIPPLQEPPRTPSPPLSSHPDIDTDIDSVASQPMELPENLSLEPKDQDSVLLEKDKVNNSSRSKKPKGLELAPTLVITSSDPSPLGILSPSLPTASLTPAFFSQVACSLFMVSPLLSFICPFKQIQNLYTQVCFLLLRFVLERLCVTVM
# How it was run: as §1
# ETV2 = biological target: T10, ETV2 (Homo sapiens, UniProt O00321 1-342); settings: protein: recombinant; tags: N-terminal GST; dsDNA, one strand shown
# T10 sequence: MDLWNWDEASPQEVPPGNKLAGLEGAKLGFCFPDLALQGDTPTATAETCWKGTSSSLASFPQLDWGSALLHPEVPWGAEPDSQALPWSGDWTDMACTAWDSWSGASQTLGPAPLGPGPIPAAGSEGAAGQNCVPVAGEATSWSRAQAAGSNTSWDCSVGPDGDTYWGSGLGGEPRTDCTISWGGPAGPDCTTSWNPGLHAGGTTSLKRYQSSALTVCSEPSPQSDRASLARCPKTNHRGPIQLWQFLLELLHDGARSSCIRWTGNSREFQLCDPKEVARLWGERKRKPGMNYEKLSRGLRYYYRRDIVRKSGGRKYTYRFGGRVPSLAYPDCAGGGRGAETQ
# How it was run: as §1
# ELF3 = biological target: T11, ELF3 (Homo sapiens, UniProt P78545 1-371); settings: protein: recombinant; tags: N-terminal GST; dsDNA, one strand shown
# T11 sequence: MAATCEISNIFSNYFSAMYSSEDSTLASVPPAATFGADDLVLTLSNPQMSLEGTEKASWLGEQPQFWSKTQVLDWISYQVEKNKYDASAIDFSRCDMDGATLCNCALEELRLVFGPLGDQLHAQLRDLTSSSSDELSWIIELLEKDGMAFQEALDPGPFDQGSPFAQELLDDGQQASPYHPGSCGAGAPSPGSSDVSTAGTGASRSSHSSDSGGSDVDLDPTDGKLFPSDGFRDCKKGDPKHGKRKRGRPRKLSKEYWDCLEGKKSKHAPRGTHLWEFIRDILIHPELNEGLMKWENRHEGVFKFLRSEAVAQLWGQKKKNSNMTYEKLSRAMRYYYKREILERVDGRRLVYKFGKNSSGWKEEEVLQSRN
# How it was run: as §1
# CRX = CRX (Homo sapiens, UniProt O43186 1-299); settings: protein: recombinant; tags: N-terminal GST; dsDNA, one strand shown
# Sequence of CRX (O43186 whole entry): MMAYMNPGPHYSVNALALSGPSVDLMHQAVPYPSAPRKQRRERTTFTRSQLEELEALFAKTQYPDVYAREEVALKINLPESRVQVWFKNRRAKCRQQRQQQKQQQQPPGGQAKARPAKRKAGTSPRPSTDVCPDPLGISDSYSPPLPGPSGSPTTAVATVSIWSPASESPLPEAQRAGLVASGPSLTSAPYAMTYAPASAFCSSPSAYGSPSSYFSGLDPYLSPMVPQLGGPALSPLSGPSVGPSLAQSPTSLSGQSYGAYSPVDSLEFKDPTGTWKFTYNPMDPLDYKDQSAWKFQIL
# How it was run: as §1
# ETV1 = ETV1 (Homo sapiens, UniProt P50549 1-477); settings: protein: recombinant; tags: N-terminal GST; dsDNA, one strand shown
# Sequence of ETV1 (P50549 whole entry): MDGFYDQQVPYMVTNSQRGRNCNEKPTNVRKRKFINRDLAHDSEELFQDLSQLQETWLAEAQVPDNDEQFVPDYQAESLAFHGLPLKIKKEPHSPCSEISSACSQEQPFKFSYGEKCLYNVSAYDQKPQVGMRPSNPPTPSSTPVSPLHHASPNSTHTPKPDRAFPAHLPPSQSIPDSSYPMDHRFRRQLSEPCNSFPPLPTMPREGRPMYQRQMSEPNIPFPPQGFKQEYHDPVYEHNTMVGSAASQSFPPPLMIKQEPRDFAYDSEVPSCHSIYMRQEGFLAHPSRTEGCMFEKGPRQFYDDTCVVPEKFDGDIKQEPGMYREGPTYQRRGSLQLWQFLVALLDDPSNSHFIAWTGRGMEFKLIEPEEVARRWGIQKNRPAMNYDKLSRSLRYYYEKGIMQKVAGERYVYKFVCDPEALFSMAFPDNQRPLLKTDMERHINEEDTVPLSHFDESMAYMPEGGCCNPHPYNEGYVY
# How it was run: as §1
sequence,measurement,setting,value
TAAATG,binding signal,FLI1,"1.22 fold enrichment (6-mer frequency, TF over GST control)"
same,binding signal,ELK1,"1.21 fold enrichment (6-mer frequency, TF over GST control)"
same,binding signal,GABPA,"1.34 fold enrichment (6-mer frequency, TF over GST control)"
same,binding signal,ERG,"1.27 fold enrichment (6-mer frequency, TF over GST control)"
same,binding signal,ELF1,"1.34 fold enrichment (6-mer frequency, TF over GST control)"
same,binding signal,EHF,"1.27 fold enrichment (6-mer frequency, TF over GST control)"
same,binding signal,SPI1,"1.36 fold enrichment (6-mer frequency, TF over GST control)"
same,binding signal,SPIB,"1.35 fold enrichment (6-mer frequency, TF over GST control)"
same,binding signal,ELK3,"1.29 fold enrichment (6-mer frequency, TF over GST control)"
same,binding signal,FEV,"1.18 fold enrichment (6-mer frequency, TF over GST control)"
same,binding signal,ETV5,"1.38 fold enrichment (6-mer frequency, TF over GST control)"
same,binding signal,HSF1,"1.37 fold enrichment (6-mer frequency, TF over GST control)"
same,binding signal,SPIC,"1.46 fold enrichment (6-mer frequency, TF over GST control)"
same,binding signal,ELF4,"1.25 fold enrichment (6-mer frequency, TF over GST control)"
same,binding signal,ELK4,"1.39 fold enrichment (6-mer frequency, TF over GST control)"
same,binding signal,ETV2,"1.31 fold enrichment (6-mer frequency, TF over GST control)"
same,binding signal,ELF3,"1.34 fold enrichment (6-mer frequency, TF over GST control)"
same,binding signal,CRX,"1.69 fold enrichment (6-mer frequency, TF over GST control)"
same,binding signal,ETV1,"1.37 fold enrichment (6-mer frequency, TF over GST control)"
